TexasRed fluor = alters Texas Red total fluorescence, flagging assay interference; TRb/SRC2 Texas Red total fluorescence interference; AID 1479; Potency, µM (titrated, usually from 106 µM), for inactives: at the highest dose fluorescence change, negative = quenching; 280,000 tested, 0.29% active; active = well fitted curve in either direction with a large enough effect; inconclusive = small, poorly fitted or top-dose-only effect
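Human TRb ligand-binding domain at 0.6 uM with 20 nM Texas Red SRC2 peptide in Tris buffer containing 1 uM T3 and 5% DMSO, incubated with compound 5 h at ambient temperature. Total fluorescence (555/632 nm) calculated as parallel + 2 × perpendicular.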
Tau fibril FP = tau fibrillization inhibition (FP); P10636; K18 P301L tau heparin fibrillization, Alexa594 FP, 6 h; Potency, µM (series often up to 57.7 µM), for the others: top-dose activity, negative = inhibition, most hits filed as inhibitors; 280,000 tested, 0.39% active; also: nearly all actives have a fitted effect of over 55% in size
Target sequence (P10636 561-689 P618L limits assumed): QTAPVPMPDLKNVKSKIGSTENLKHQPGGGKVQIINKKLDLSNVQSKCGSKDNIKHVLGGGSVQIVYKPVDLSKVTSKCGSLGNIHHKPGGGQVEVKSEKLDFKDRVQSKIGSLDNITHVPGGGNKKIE
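Recombinant K18 P301L […], labeled with Alexa 594 at 0.24 uM over 15 uM unlabeled; heparin inducer 20 uM final; 37 C, 6 hr; FP endpoint.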
Tau ThT inhib = tau fibrillization inhibition (ThT binding). P10636. recombinant tau K18 P301L, heparin-induced fibrillization, ThT fluorescence. Potency, µM (highest dose often 57.4 µM), inactives show at the highest dose activity, negative = inhibition, usual class: inhibitors. 270,000 tested, 2.1% active. AID 1460; also: nearly all actives have a fitted effect of over 55% in size
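K18 P301L tau (15 uM + 0.24 uM Alexa 594-tagged), heparin 20 uM, NaOAc pH 7, 6 h 37 C; ThT 30 uM, 1 h RT, ex 450/em 510 nm.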
TRb-SRC2 inh = disrupts binding of human TR beta to SRC2; P10828; TRbeta-SRC2 peptide binding, fluorescence polarization; receptor liganded with 1 µM T3; Potency, µM (series often up to 106 µM), inactives show top-dose activity change, negative = inhibition, actives largely listed as inhibitors; 280,000 tested, 0.065% active; AID 1469;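 also: plate controls were bound peptide for no effect and peptide without receptor for full effect; nearly all actives have a fitted effect of over 50% in size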
Target sequence (P10828 whole entry, looked up): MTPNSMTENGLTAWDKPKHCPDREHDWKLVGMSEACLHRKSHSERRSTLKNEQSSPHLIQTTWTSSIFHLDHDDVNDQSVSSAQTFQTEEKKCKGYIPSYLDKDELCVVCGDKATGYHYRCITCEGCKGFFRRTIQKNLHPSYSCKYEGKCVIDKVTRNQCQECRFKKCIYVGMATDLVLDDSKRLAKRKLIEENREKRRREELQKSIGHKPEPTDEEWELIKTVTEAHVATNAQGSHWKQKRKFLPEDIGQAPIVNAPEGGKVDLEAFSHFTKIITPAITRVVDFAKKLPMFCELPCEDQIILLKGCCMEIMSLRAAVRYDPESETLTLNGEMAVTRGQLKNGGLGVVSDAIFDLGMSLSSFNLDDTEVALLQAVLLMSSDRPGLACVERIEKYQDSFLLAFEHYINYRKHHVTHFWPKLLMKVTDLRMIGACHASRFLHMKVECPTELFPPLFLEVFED
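Compounds were added to 0.6 uM TRb ligand-binding domain and 20 nM Texas Red-labeled SRC2 peptide in Tris buffer containing 1 uM T3, incubated 5 hr at ambient temperature, then read by fluorescence polarization.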
Tau fluor cs = counter-screen for tau fibril formation inhibitors. tau K18 P301L (four-repeat tau fragment) Alexa594 fluorescence, heparin fibrillization. 280,000 tested, 0.93% active. Potency, µM (doses to about 57.7 µM), for the others: top-dose activity change, negative = decrease. AID 1463; also: nearly all actives have a fitted effect of over 55% in size
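Human K18 P301L tau (15 uM unlabeled plus 0.24 uM Alexa 594-labeled, final) in 100 mM sodium acetate pH 7 was mixed with compound and 20 uM heparin and incubated 6 hr at 37 C.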
Starred values were filed as active, the others as inactive; ? = inconclusive; . = no result given; [ ] = remark or other dose. The list is not random: actives were taken first. Their share in the collection is about 3.1%. Unless noted, calls follow the shape of the dose curve; as a rule, active = well fitted curve in the direction sought with a large enough effect; inconclusive = small, poorly fitted or top-dose-only effect, or another doubt; inactive = no such curve, though single readings can be large; an effect the other way counts as inactive or inconclusive. Unless noted, % is scaled to controls: 0 for no effect and ±100 for the full control effect; potency is read from the fitted curve at half-maximal effect.

SMILES	TexasRed fluor	Tau fibril FP	Tau ThT inhib	TRb-SRC2 inh	Tau fluor cs
O=C(NCCn1cc(SCc2ccccc2Cl)c2ccccc21)c1cccs1	-6%	?	-26%	11%	3.2µM*[quencher]
CNC(=S)N1CCN(c2ccc([N+](=O)[O-])cc2)CC1	2%	-1%	5.6µM*	0%	-6%
Cc1ccc(O)c(N=Cc2ccc(C)s2)c1	-6%	?	22µM*	-6%	?
Cc1ccccc1NC(=O)/C(=C\c1cccs1)NC(=O)c1ccccc1	-2%	2%	-4%	-1%	-2%
[O-]/[N+](=N\O)c1ccccc1	-3%	.	.	8%	.
O=C(CNC(=O)c1ccccc1F)OCc1nc2ccccc2s1	-2%	0%	-10%	-1%	1%
CCn1c(=O)c2cc(C(=O)NCCc3cc(OC)ccc3OC)sc2c2ccccc21	-3%	-5%	-6%	0%	-14%
CC1=NNC(=O)/C1=C\c1cn(-c2ccccc2)nc1-c1ccc(F)cc1	-1%	5%	20µM*	3%	-23%
CN1/C(=C/C=N/NC(=O)c2ccc([N+](=O)[O-])cc2)C(C)(C)c2ccccc21	-9%	-6%	6.3µM*	3%	?
CCOc1ccccc1CNC(=O)c1ccc(NC(=O)N2CC(C)Sc3ccccc32)cc1 (stereo unspecified)	-1%	-12%	5%	-4%	-19%
Cn1c(N=Nc2ccccc2)nc2ccccc21	-9%	1%	5%	5%	2%
CCOc1ccc(-c2nc(SCC(=O)NC3CCCC3)c(-c3ccccc3)[nH]2)cc1OC	-3%	?	?	-10%	13µM*[quencher]
Cc1cc(=O)c2c(O)c3c(O)cc(=O)c4c3c3c(cc(O)c1c23)C(C)(C)C=4O	?	-13%	8.9µM*	-7%	?
O=C(CN1c2ccccc2Sc2ccccc21)NNC(=S)Nc1ccc(Cl)cc1Cl	-2%	15%	?	-3%	10µM*[quencher]
CCOc1ccc2nc(N3CCN(C(=O)CS(=O)(=O)c4ccc(F)cc4)CC3)sc2c1	-3%	-1%	?	1%	-16%
COCCNc1oc(-c2ccc(COc3ccc(OC)cc3)o2)nc1C#N	?	8%	-8%	-6%	?
O=C(Nc1ccc(Cl)cc1)Nc1ccccc1NS(=O)(=O)c1cccs1	0%	?	?	1%	14µM*[quencher]
C=Cc1c(C)c2cc3[nH]c(cc4nc(cc5nc(cc1[nH]2)C(C)=C5CCC(=O)O)C(CCC(=O)O)=C4C)c(C)c3C=C	16µM*[fluorescent]	25µM*	16µM*	18µM*	16µM*[quencher]
O=C1C(=Cc2ccc(Br)o2)C(=O)c2ccccc21	-26%	?	6.3µM*	-13%	?
O=C(C1=C[C@@H]2[C@H]3C(=O)N(c4ccccc4)C(=O)[C@H]3[C@@H](C(=O)c3ccc(Cl)cc3)N2C=C1)c1ccccc1	1%	?	14µM*	8%	?
COC(=O)CCC(=O)OC1(C)C(=O)C2=CN(CCCOC(C)C)C(c3ccc(OC)cc3)=CC2=C(Br)C1=O (stereo unspecified)	9%	?	16µM*	5%	-16%
CCOc1cc(/C=N/N=C2/NC(=O)C(CC(=O)O)S2)ccc1OCc1ccc(Cl)cc1Cl (stereo unspecified)	-6%	-1%	?	9%	8%
Clc1cccc(N/N=C/c2ccc(N3CCOCC3)s2)c1	-49%	?	13µM*	7%	16µM*[quencher]
CCOC(=O)c1nn(-c2ccccc2C)c(=O)c2c(N)scc12	-1%	18µM*	16µM*	-3%	-26%
CCCCCCCCCCCCCC(=O)OC	2%[201 µM]	.	.	-4%[201 µM]	.
SMILES	TexasRed fluor	Tau fibril FP	Tau ThT inhib	TRb-SRC2 inh	Tau fluor cs
CCCN1CCCC(c2cccc(S(C)(=O)=O)c2)C1 (stereo unspecified)	2%	.	.	2%	.
Cc1[nH]c2ccccc2c1/C=N/Nc1cccc(C(=O)O)c1	0%	-8%	13µM*	0%	?
CC(C)(C)c1cccc(C(C)(C)C)c1O	-1%[201 µM]	.	.	1%[201 µM]	.
c1ccc2ncccc2c1	-2%	.	.	3%	.
CNc1nc(-c2ccc([N+](=O)[O-])cc2)cs1	-2%	11%	13µM*	-2%	-13%
CCCCOc1ccc(C2c3c(oc4ccc(C)cc4c3=O)C(=O)N2CCCN(C)C)cc1OCC (stereo unspecified)	-13%	2%	4%	1%	-8%
CCN(C(=O)CSc1nc2ccccc2n1CC(=O)N1CCCC(C)C1)c1ccccc1 (stereo unspecified)	-1%	5%	-1%	0%	4%
Cc1ccc(-c2cc(C(F)(F)F)n3ncc(-c4ccc(Cl)cc4)c3n2)cc1	-2%	-3%	-9%	-3%	-9%
O=C(CN1CCN(Cc2ccc(F)cc2Cl)S1(=O)=O)Nc1ccc(F)cc1	1%	-3%	16%	-2%	-11%
COc1nc(-c2cccc([N+](=O)[O-])c2)nc2ccccc12	1%	-14%	-12%	-4%	-22%
Cc1ccccc1-c1noc(-c2ccccc2OCC(=O)Nc2cccc([N+](=O)[O-])c2)n1	-1%	14%	?	7%	?
NNC(=O)c1cc(-c2ccccc2)sc1N	-5%	4%	7.9µM*	-1%	?
O=C(CCn1ccc2cc(S(=O)(=O)N3CCCC3)ccc21)NCc1cccc(Br)c1	1%	12%	11%	2%	-10%
Oc1ccccc1NCC(O)Cn1ccc2ccccc21 (stereo unspecified)	-1%	1%	14µM*	2%	20µM*[quencher]
Cc1cc(N2CCN(C)CC2)nc2ccc(NC(=O)Nc3ccccc3Br)cc12	-3%	?	13µM*	1%	13µM*[quencher]
Cn1nc(-c2ccccc2F)c2cc(C(=O)NCc3ccccc3Cl)sc21	-4%	?	2%	2%	?
COc1ccc(CNC(=O)CC(c2ccc(OC)cc2)N2Cc3ccccc3C2=O)cc1 (stereo unspecified)	-2%	3%	-17%	-8%	-24%
CN(C)c1ccc(-n2cccc2)cc1	-1%	-5%	-13%	-7%	-1%
O=c1cc(C23CC4CC(CC(C4)C2)C3)[nH][nH]1	5%	-5%	?	25µM*	-3%
COC(=O)C1=C(C)NC(C)=C(C(=O)NCCCN2CCC(c3ccccc3)(c3ccccc3)CC2)C1c1ccc([N+](=O)[O-])cc1 (stereo unspecified)	-3%	.	.	8%	.
